The source of these data is PubChem BioAssay (NCATS).

Results filed as inconclusive are left out. The source made the active and inactive calls. Unless noted, calls come from the whole dose curve; as a rule, active = well fitted cell-killing curve with a large enough effect; inconclusive = small, poorly fitted or top-dose-only effect; inactive = flat fitted curve, though single readings scatter.

Assay [1] can be described thus: qHTS for Inhibitors of the Functional Ribonucleoprotein Complex (vRNP) of Lassa (LASV) Arenavirus: LASV Primary Screen - GLuc reporter signal (AID 1347082; calls by dose curve; tested in HEK293 reporter line; note: nearly all actives have a fitted effect of over 60% in size).
A short description of assay [2]: qHTS for Inhibitors of the Functional Ribonucleoprotein Complex (vRNP) of Lassa (LASV) Arenavirus: Viability assay - alamar blue signal for LASV Primary Screen (AID 1347083; calls by dose curve; tested in HEK293 reporter line; note: nearly all actives have a fitted effect of over 80% in size). For orientation: In qHTS, concentration-response curves come from the screen itself.
Assay [3] can be described thus: qHTS for Inhibitors of the Functional Ribonucleoprotein Complex (vRNP) of Lymphocytic Choriomeningitis Arenaviruses (LCMV): Viability assay - alamar blue signal for LCMV Primary Screen (AID 1347085; calls by dose curve; tested in HEK293 reporter line; note: nearly all actives have a fitted effect of over 80% in size).
In assay [4] the target is Nucleoprotein (Lymphocytic choriomeningitis virus (strain Armstrong)) (UniProt P09992). Nature of the assay: qHTS for Inhibitors of the Functional Ribonucleoprotein Complex (vRNP) of Lymphocytic Choriomeningitis Arenaviruses (LCMV): LCMV Primary Screen - GLuc reporter signal (AID 1347086; calls by dose curve; note: nearly all actives have a fitted effect of over 70% in size).
Assay [5] in a line: qHTS of pediatric cancer cell lines to identify multiple opportunities for drug repurposing: Primary screen for TC32 cells (AID 1347089). Note: nearly all actives have a fitted effect of over 60% in size. The method in brief:
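Luminescent ATP read-out (CellTiter-Glo) of metabolically active TC32 cells after 48 h exposure. Concentration-response curves came from 11-point (MIPE, 0.78 nM–46 µM) or 8-point (NPC, 0.59 nM–46 µM) primary titrations; follow-up used 11 points.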

Assay [6] can be described thus: qHTS of pediatric cancer cell lines to identify multiple opportunities for drug repurposing: Primary screen for DAOY cells (AID 1347090). Note: nearly all actives have a fitted effect of over 55% in size. In outline:
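Cell viability, CellTiter-Glo luminescence; 500-1,000 cells/well, 8- or 11-point titration, 48 h compound exposure at 37 degrees C, 5% CO2. Controls: DMSO neutral, bortezomib 2.3 µM final as positive.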
Potency is the fitted concentration of half-maximal effect.

Chain of Nucleoprotein (Lymphocytic choriomeningitis virus (strain Armstrong)) (P09992 whole entry, looked up): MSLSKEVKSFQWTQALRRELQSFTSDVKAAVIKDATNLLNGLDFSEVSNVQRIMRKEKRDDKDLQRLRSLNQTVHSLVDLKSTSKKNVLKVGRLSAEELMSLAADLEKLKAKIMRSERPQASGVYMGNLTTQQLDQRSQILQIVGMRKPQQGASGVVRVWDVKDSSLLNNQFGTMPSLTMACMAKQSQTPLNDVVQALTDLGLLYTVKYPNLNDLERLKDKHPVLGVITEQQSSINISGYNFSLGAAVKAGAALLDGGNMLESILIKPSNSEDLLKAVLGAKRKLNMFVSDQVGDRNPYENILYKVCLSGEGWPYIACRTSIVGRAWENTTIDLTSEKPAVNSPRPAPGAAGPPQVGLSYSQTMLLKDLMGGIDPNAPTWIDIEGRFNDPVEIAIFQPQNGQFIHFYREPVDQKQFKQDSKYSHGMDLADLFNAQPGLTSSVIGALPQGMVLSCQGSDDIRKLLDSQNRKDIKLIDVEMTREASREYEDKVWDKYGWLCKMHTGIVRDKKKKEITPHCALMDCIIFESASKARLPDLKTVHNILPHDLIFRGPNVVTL

Take `O=C(O)CNC(=O)c1c(O)c2ccccc2n(Cc2ccccc2)c1=O`: the Potency entry in assay [1], in assay [2], in assay [3], in assay [4], in assay [5] and in assay [6] was “inactive” throughout.
In the case of `O=[N+]([O-])/N=C1\NCCN1Cc1ccc(Cl)nc1`, the Potency entry in assay [1], in assay [2], in assay [3], in assay [4], in assay [5] and in assay [6] was “inactive” in each case.
As for `CCOCCOC(C)=O`, the Potency result in assay [1], in assay [2], in assay [3], in assay [4], in assay [5] and in assay [6] was “inactive” throughout.
On to `COc1ccc2c(c1)CN(C)CC2c1ccc(Cl)c(Cl)c1` (stereo unspecified), for which the Potency entry in assay [1], in assay [3], in assay [4], in assay [5] and in assay [6] was “inactive” each time. For the same compound, in assay [2], the Potency was 7.69 µM (active).
As for `CCCCOC(=O)c1ccccc1C(=O)OCc1ccccc1`, the Potency entry in assay [1], in assay [2], in assay [3], in assay [4], in assay [5] and in assay [6] was “inactive” throughout.
`Oc1ccc2c3c1O[C@H]1[C@@H](O)C=C[C@H]4[C@@H](C2)NCC[C@@]341`: the Potency result in assay [1], in assay [2], in assay [3], in assay [4], in assay [5] and in assay [6] was “inactive” each time.
Consider `ClC1=C(Cl)[C@]2(Cl)[C@@H]3[C@@H]4C[C@@H]([C@H]5O[C@@H]45)[C@@H]3[C@@]1(Cl)C2(Cl)Cl`, for which the Potency entry in assay [1], in assay [2], in assay [3], in assay [4] and in assay [5] was “inactive” throughout. In assay [6], the Potency is 38.6 µM (active).
Consider `CCOP(=O)(OCC)C(C)NC(=O)N(CCCl)N=O` (stereo unspecified), for which the Potency entry in assay [1], in assay [2], in assay [3], in assay [4], in assay [5] and in assay [6] was “inactive” each time.
Take `Nc1ccc(Cl)cc1`: the Potency entry in assay [1], in assay [2], in assay [3], in assay [4], in assay [5] and in assay [6] was “inactive” throughout.
For `O=[N+]([O-])c1ncc[nH]1`, the Potency entry in assay [1], in assay [2], in assay [3], in assay [4] and in assay [5] was “inactive” in each case.
Take `CC(C)NCC(O)c1ccc([N+](=O)[O-])cc1` (stereo unspecified): the Potency result in assay [1], in assay [2], in assay [3], in assay [4], in assay [5] and in assay [6] was “inactive” in each case.
`CS(=O)(=O)c1ccc(C(=O)C2C(=O)CCCC2=O)c([N+](=O)[O-])c1`: the Potency entry in assay [1], in assay [2], in assay [3], in assay [4], in assay [5] and in assay [6] was “inactive” in each case.
For `CC(C)(C)C(O)C(Oc1ccc(Cl)cc1)n1cncn1` (stereo unspecified), the Potency result in assay [1], in assay [2], in assay [3], in assay [4], in assay [5] and in assay [6] was “inactive” in each case.
With `C[C@]12COC(=O)C[C@@H]1CC[C@@H]1[C@H]2CC[C@@]2(C)[C@H]1CC[C@]2(C)O`, the Potency entry in assay [1], in assay [2], in assay [3], in assay [4], in assay [5] and in assay [6] was “inactive” in each case.
Take `CCCN1CCO[C@@H]2c3cc(O)ccc3OC[C@@H]21`: the Potency result in assay [1], in assay [2], in assay [3], in assay [4], in assay [5] and in assay [6] was “inactive” each time.
With `CC(=CCCC1=CCC(C2=CC(=O)OC2O)OC1O)CCC1=C(C)CCCC1(C)C` (stereo unspecified), the Potency entry in assay [1], in assay [2], in assay [3], in assay [4], in assay [5] and in assay [6] was “inactive” each time.
In the case of `C[C@@H]1[C@H](O)[C@@H](C)C=CC=CCCC=CC=CC=CC=C[C@H](O[C@H]2O[C@@H](C)[C@H](O)[C@@H](N)[C@@H]2O)CC2O[C@](O)(C[C@@H](O)[C@H](O)CC[C@@H](O)C[C@@H](O)C[C@@H](O)CC(=O)O[C@H]1C)C[C@H](O)[C@H]2C(=O)O`, the Potency entry in assay [1], in assay [2], in assay [3], in assay [4], in assay [5] and in assay [6] was “inactive” in each case.
For the compound `Cc1[nH]nc2ccc(-c3cncc(OC[C@@H](N)Cc4c[nH]c5ccccc45)c3)cc12`, the Potency in assay [1] is 485 nM (active); in assay [2], 0.172 µM (active); in assay [3] it was 432 nM (active); in assay [4] it was 243 nM (active); in assay [5] it was 1.86 µM (active); in assay [6], 1.87 µM (active).
For the compound `Clc1ccccc1C(c1ccccc1)(c1ccccc1)n1cccn1`, the Potency entry in assay [1], in assay [2], in assay [3], in assay [4], in assay [5] and in assay [6] was “inactive” in each case.
`CC1=C(C(=O)O)N2C(=O)[C@@H](N)[C@H]2SC1`: the Potency entry in assay [1], in assay [2], in assay [3], in assay [4], in assay [5] and in assay [6] was “inactive” each time.
`C[C@]12CCC(=O)C(O)=C1CC[C@@H]1[C@H]3CCC(=O)[C@@]3(C)CC[C@@H]12`: the Potency entry in assay [1], in assay [2], in assay [3], in assay [4], in assay [5] and in assay [6] was “inactive” throughout.
For `CCOC(=O)c1cncn1[C@H](C)c1ccccc1`, the Potency result in assay [1], in assay [2], in assay [3], in assay [4], in assay [5] and in assay [6] was “inactive” throughout.
As for `O=[N+]([O-])c1ccc([As](=O)(O)O)cc1`, the Potency entry in assay [1], in assay [2], in assay [3], in assay [4], in assay [5] and in assay [6] was “inactive” throughout.
Regarding `COc1cc2cc(c1Cl)N(C)C(=O)C[C@H](OC(=O)C(C)C)[C@]1(C)O[C@H]1[C@H](C)[C@@H]1C[C@@](O)(NC(=O)O1)[C@H](OC)C=CC=C(C)C2`, the Potency result in assay [1], in assay [2], in assay [3] and in assay [4] was “inactive” throughout. In assay [5], the Potency was 0.208 µM (active).
For `CCC(=O)OC1CCC2C3CCC4=CC(=O)CC[C@@]4(C)C3CC[C@]12C` (stereo partly specified), the Potency result in assay [1], in assay [2], in assay [3], in assay [4], in assay [5] and in assay [6] was “inactive” in each case.
As to `CC(C)(C)NC[C@H](O)c1ccc(O)cc1Cl`, the Potency entry in assay [1], in assay [2], in assay [3], in assay [4], in assay [5] and in assay [6] was “inactive” in each case.
As to `CCCC[N+]1(C)[C@H]2CC(OC(=O)[C@H](CO)c3ccccc3)C[C@H]1[C@H]1O[C@H]12` (stereo partly specified), the Potency result in assay [1], in assay [2], in assay [3], in assay [4], in assay [5] and in assay [6] was “inactive” in each case.
With `CSCC[C@@H](NC(=O)[C@@H](Cc1ccccc1)NC(=O)CNC(=O)CNC(=O)[C@@H](N)Cc1ccc(O)cc1)C(=O)O`, the Potency result in assay [1], in assay [2], in assay [3], in assay [4], in assay [5] and in assay [6] was “inactive” throughout.
In the case of `CCCCC(CC)COC(=O)c1ccccc1C(=O)OCC(CC)CCCC` (stereo unspecified), the Potency result in assay [1], in assay [2], in assay [3], in assay [4], in assay [5] and in assay [6] was “inactive” in each case.
Regarding `O=C(O)COc1ccccc1`, the Potency result in assay [1], in assay [2], in assay [3], in assay [4], in assay [5] and in assay [6] was “inactive” each time.
Consider `Nc1ccc(Cl)cc1N`, for which the Potency entry in assay [1], in assay [2], in assay [3], in assay [4], in assay [5] and in assay [6] was “inactive” in each case.
Turning to `COc1cccc2c1[C@]13CCN(CC4CC4)[C@H](C2)[C@]1(OC)CCC(=O)C3`, the Potency result in assay [1], in assay [2], in assay [3], in assay [4], in assay [5] and in assay [6] was “inactive” throughout.
For the compound `C1CCC(NC2CCCCC2)CC1`, the Potency result in assay [1], in assay [2], in assay [3], in assay [4], in assay [5] and in assay [6] was “inactive” throughout.
